According to PubChem BioAssay (Tox21):
Values joined by “and” are separate entries in the source; they are usually repeats but may differ in a detail not shown here. Equal entries are not always repeated. Records with an inconclusive call do not appear. Active and inactive are the calls of the source. Calls follow the shape of the dose curve; as a rule, active = well fitted cell-killing curve with a large enough effect in the repeat runs; inconclusive = weak or mixed curves, or effect the other way; inactive = no such curve, though single readings can be large or run the other way.

Assay: qHTS assay to identify small molecule agonists of the estrogen receptor alpha (ER-alpha) signaling pathway in the presence of an antagonist - cell viability counter screen (AID 1259386);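 also: cells exposed to compounds for 22 h at 37 °C before the viability read; nearly all actives have a fitted effect of over 30% in size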
Details: VM7Luc4E2 viability, CellTiter-Fluor fluorescence, 22 h; series mostly up to 92.4 µM; activity change, negative = cytotoxicity: at the top concentration
Text: National Center for Advancing Translational Sciences [NCATS]
NIH Chemical Genomics Center [NCGC]
U.S. Environmental Protection Agency [EPA]
National Institutes of Environmental Health Sciences [NIEHS]
National Toxicology Program [NTP]
U.S. Food and Drug Administration [FDA]
Estrogen receptor (ER), a member of nuclear hormone receptor plays an important role in development, metabolic homeostasis and reproduction. Two subtypes of ER, ER-alpha and ER-beta, have similar expression patterns with some uniqueness in both types. Endocrine disrupting chemicals (EDCs) and their interactions with steroid hormone receptors like ER causes disruption of normal endocrine function. Therefore, it is important to understand the effect of environmental chemicals in ER signaling pathway. For identifying ER agonists, VM7Luc4E2 cell line has been used in the current assay.
VM7Luc4E2 cell line (provided by Denison MS, University of California) endogenously expresses full-length ER-alpha and is stably transfected with a plasmid containing four estrogen responsive elements (ERE) upstream of a luciferase reporter gene. This current screening for measuring luciferase reporter gene activity using VM7Luc4E2 cells against Tox21 10K library collection is a confirmation study on agonist mode screening in presence of ER-antagonist (ICI-182,780) at 10.0nM final concentration. The cytotoxicity of the compounds was tested in parallel by measuring the cell viability using CellTiter-Fluor assay system (Promega, Madison, WI) in the same wells.
Tox21 Assay Protocol Summary:
VM7Luc4E2 cells were cultured in phenol red free assay medium containing 10% charcoal stripped FBS for 5 days prior to the assay. The cells were dispensed at 4,000 cells in 4uL of assay medium per well into white wall/solid-bottom 1536-well plates (Corning Life Sciences, Corning, NY) using a Multidrop Combi (Thermo Fisher Scientific Inc., Waltham, MA) dispenser. After the assay plates were incubated at 37C and 5% CO2 for 24hr, 1uL of 10.0nM (final concentration) ICI-182,780 or assay buffer was added using two separate tips of Flying Reagent Dispenser (FRD, Aurora Discovery, San Diego, CA). Then 23nL of compounds dissolved in DMSO at 15 concentrations and positive controls or DMSO only was transferred to the assay plates by a Pintool station (Wako, San Diego, CA). The assay plates were incubated at 37C and 5% CO2 for 22hr. After 21hr incubation at 37C, 1uL/well CellTiter-Fluor reagent (Promega Corporation, Madison, WI) was added to each well using FRD and after 1hr incubation at 37C and 5% CO2, the fluorescence signal was measured on ViewLux plate reader (PerkinElmer, Shelton, CT).
% is scaled to controls: 0 for no effect and ±100 for the full control effect; potency is read from the fitted curve at half-maximal effect.

Structure (SMILES)	activity change, negative = cytotoxicity	Potency
Brc1ccc(Oc2ccc(Br)cc2Br)c(Br)c1	0.66% (inactive)	–
CCC(C)c1cccc(C(C)CC)c1O (stereo not given)	-6.5% (inactive)	–
CCCCC(CC)COC(=O)OOC(C)(C)C (stereo not given)	8.44% (inactive)	–
Cc1ccc2cc3c(ccc4ccccc43)c3c2c1CC3	-3.43% [at 42.5 µM] (inactive)	–
CC(=O)[O-].CC(=O)[O-].[Co+2]	-1.93% (inactive)	–
[F][Sn]([c]1ccccc1)([c]1ccccc1)[c]1ccccc1	–	10.9 µM (active)
O.O.O.O.O.O.O=S(=O)([O-])[O-].[Ni+2]	-5.41% [at 42.5 µM] (inactive)	–
C[N+]1(C)[C@@H]2CC[C@H]1CC(OC(=O)C(CO)c1ccccc1)C2 (stereo not given in full)	-2.03% [at 42.5 µM] (inactive)	–
COc1ccc2[nH]cc(CCN(C(C)C)C(C)C)c2c1	-10.2% (inactive)	–
CC(C)(C)c1ccc(OP(=O)(Oc2ccccc2)Oc2ccccc2)cc1	-6.14% (inactive)	–
CN(C)C(=S)SSC(=S)N(C)C	–	30.2 µM (active) and 30.6 µM (active)
CCc1cccc(C)c1N(C(=O)CCl)[C@@H](C)COC	2.83% (inactive)	–
O=[N+]([O-])c1cc(C(F)(F)F)c(Cl)c([N+](=O)[O-])c1Nc1ncc(C(F)(F)F)cc1Cl	–	30.6 µM (active)
C=C(C)C(=O)[O][Sn]([CH2]CCC)([CH2]CCC)[CH2]CCC	–	8.63 µM (active)
COP(=O)(OC)O/C(=C\Cl)c1cc(Cl)c(Cl)cc1Cl	0.566% (inactive)	–
Clc1ccc(C(Cl)(Cl)Cl)cc1Cl	2.79% (inactive)	–
COC(=O)c1ccccc1S(=O)(=O)NC(=O)Nc1nc(C)nc(OC)n1	0.126% (inactive)	–
C#CC1(O)CCCCC1	0.0719% (inactive)	–
COc1cnc(OC)n2nc(NS(=O)(=O)c3c(OCC(F)F)cccc3C(F)(F)F)nc12	-4.57% (inactive)	–
O=[N+]([O-])[O-].[Tl+]	-0.795% (inactive)	–

Structure (SMILES)	activity change, negative = cytotoxicity	Potency
Cc1cccc(Cc2cnc[nH]2)c1C	-5.58% [at 42.5 µM] (inactive)	–
O=C(NC(=O)c1ccccc1Cl)Nc1ccc(OC(F)(F)F)cc1	5.8% (inactive)	–
CC(C)[C@@H](Nc1ccc(C(F)(F)F)cc1Cl)C(=O)OC(C#N)c1cccc(Oc2ccccc2)c1 (stereo not given in full)	4.65% (inactive)	–
CCC[CH2][Sn]([CH2]CCC)([CH2]CCC)[CH2]CCC	–	17.2 µM (active)
ClSC(Cl)(Cl)Cl	-0.205% (inactive)	–
ClC1(Cl)C2(Cl)C3(Cl)C4(Cl)C(Cl)(Cl)C5(Cl)C3(Cl)C1(Cl)C5(Cl)C24Cl (stereo not given)	8.04% (inactive)	–
Clc1ccc(C2(Cn3cncn3)OCCO2)c(Cl)c1	0.0382% (inactive)	–
Oc1ccc([C@H]2CNCc3c2ccc(O)c3O)cc1O	–	26.6 µM (active)
CCOP(=O)(OCC)Oc1nc(Cl)c(Cl)cc1Cl	5.74% (inactive)	–
O=c1[nH]c2cc(Cl)ccc2n1C1CCNCC1	-5% [at 42.5 µM] (inactive)	–
COP(=S)(NC(C)C)Oc1ccc(C)cc1[N+](=O)[O-] (stereo not given)	-5.04% (inactive)	–
O=NN(CCO)CCO	-8.42% (inactive)	–
Cc1ccn2nc(S(=O)(=O)Nc3c(F)cccc3F)nc2n1	2.63% (inactive)	–
CN(C)CCc1c[nH]c2ccccc12	-9.14% (inactive)	–
O.O.O.O=C([O-])[C@H]([O-])[C@@H]([O-])C(=O)[O-].O=C([O-])[C@H]([O-])[C@@H]([O-])C(=O)[O-].[K+].[K+].[Sb+3].[Sb+3]	–	54.8 µM (active)
N#Cc1c2ccccc2cc2ccccc12	14.8% (inactive)	–
COP(=S)(OC)Oc1ccc([N+](=O)[O-])c(C)c1	-14.1% (inactive)	–
CC(=O)C(Cl)C(=O)N(C)C (stereo not given)	0.239% (inactive)	–
CSC(=O)c1c(C(F)F)nc(C(F)(F)F)c(C(=O)SC)c1CC(C)C	0.408% (inactive)	–
O=S1OCC2C(CO1)C1(Cl)C(Cl)=C(Cl)C2(Cl)C1(Cl)Cl (stereo not given)	-9.41% (inactive)	–
